# According to PubChem BioAssay (NCATS):
# Inconclusive results are not listed. A call without a number means that no potency is given here. Unmarked numbers belong to inactive results. Activity calls are given as the source filed them. Calls follow the shape of the dose curve; as a rule, active = well fitted curve in the direction sought with a large enough effect; inconclusive = small, poorly fitted or top-dose-only effect, or another doubt; inactive = no such curve, though single readings can be large; an effect the other way counts as inactive or inconclusive.
# Columns and labels:
# [1] = qHTS to identify inhibitors of the type 1 interferon - major histocompatibility complex class I in skeletal muscle: primary screen against the NCATS Mechanism Interrogation Plate v5.0 (MIPE) Libary (AID 1347411); also: nearly all actives have a fitted effect of over 65% in size
# Procedure, shortened: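 Luminescence from HiBiT-tagged endogenous HLA-B*08:01 served as the MHC class I read-out. CRISPR-engineered C25cl48 human myoblasts received 4.0 ng/ml IFN-beta plus compound for 24 hrs, with an 11-point, 1:3 series topping at 46 uM final.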
# [2] = molecular target: Calcium and integrin-binding protein 1 (Homo sapiens) (UniProt Q99828); test: Validation qHTS for Identification of Calcium Integrin Binding protein 1 (CIB1) Competitor (AID 1508618)
# Procedure, shortened: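 CIB1-GST (1 uM final) incubated 15 min at room temperature with compounds (up to 114 uM), then FITC-labelled alphaIIb peptide (100 nM) added. FP read (Ex 480/Em 540) after 15 min, pH 7.4 buffer containing 5 mM CaCl2.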
# [3] = molecular target: Calcium and integrin-binding protein 1 (Homo sapiens) (UniProt Q99828); test: Primary qHTS for Identification of Calcium Integrin Binding Protein 1 (CIB1) Competitor (AID 1508620);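 also: GST tagged CIB1 binding a fluorescein labelled alphaIIb integrin peptide tracer; top concentration of the series differs between compounds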
# Procedure, shortened: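 Fluorescence polarization competition: GST-tagged CIB1 (1 uM final) preincubated with compound 15 min at room temperature, then FITC-labelled alphaIIb peptide (100 nM final) added. After 15 min at room temperature, polarization read at Ex 480/Em 540.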
# [4] = molecular target: Protein phosphatase 1D (Homo sapiens) (UniProt O15297); test: RapidFire Mass Spectrometry qHTS Assay for Modulators of WT P53-Induced Phosphatase 1 (WIP1) (AID 1347424);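 also: amount of dephosphorylated VEPPL-S-QETFS peptide product formed by WIP1; series mostly up to about 63 µM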
# Procedure, shortened: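 10 nM WIP1 preincubated with compounds 1 hr at room temperature in pH 7.5 Tris buffer with 30 mM MgCl2, 1 mM TCEP; 2 uM VEPPL-pS-QETFS phosphopeptide for 5 min, formic acid quench; dephosphorylated product quantified by RapidFire MS against labelled standard.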
# [5] = molecular target: Protein phosphatase 1D (Homo sapiens) (UniProt O15297); test: Rhodamine-PBP qHTS Assay for Modulators of WT P53-Induced Phosphatase 1 (WIP1) (AID 1347425)
# Procedure, shortened: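 The read-out is the change in Rhodamine-PBP fluorescence (f1 - f0, ex 525/em 598 nm) as Pi is released, read each minute for 11 min. Final reaction: 5 nM WIP1, 10 uM phosphopeptide VEPPL-pS-QETFS, 10 uM Rh-PBP, 50 mM Tris-HCl pH 7.5, 30 mM MgCl2. Compound was preincubated with enzyme for 1 hour at room temperature.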
# [6] = Primary qHTS for inhibitors of La Crosse Virus (LACV) - induced cell death in SH-SY5Y cells (AID 1508616);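 also: top concentration of the series differs between compounds; higher means more rescue of cells from virus-induced death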
# Procedure, shortened: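 Protection against LACV-induced cell death is scored in SH-SY5Y cells exposed to compounds and virus (0.01 MOI) for 6 days. Data normalized to virus-infected DMSO wells and virus-free DMSO wells.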
# [7] = Counterscreen qHTS for small molecule stabilizers of the endoplasmic reticulum resident proteome: GLuc-NoTag assay (AID 1508627); also: potency is read from the fitted curve at half-maximal effect
# Procedure, shortened: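 SH-SY5Y cells stably expressing constitutively secreted GLuc without SERCaMP tag, exposed to compound for 19 hr, then to 100 nM thapsigargin for 4 hr at 37C. Medium luciferase was read by coelenterazine luminescence without lysis.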
# Calcium and integrin-binding protein 1 (Homo sapiens), sequence (Q99828 whole entry, looked up): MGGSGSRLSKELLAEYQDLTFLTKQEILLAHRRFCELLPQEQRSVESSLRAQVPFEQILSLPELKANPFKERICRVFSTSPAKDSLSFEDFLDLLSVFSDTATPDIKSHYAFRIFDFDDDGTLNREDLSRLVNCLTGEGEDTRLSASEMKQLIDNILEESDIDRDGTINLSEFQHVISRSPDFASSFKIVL
# Protein phosphatase 1D (Homo sapiens), sequence (O15297 whole entry, looked up): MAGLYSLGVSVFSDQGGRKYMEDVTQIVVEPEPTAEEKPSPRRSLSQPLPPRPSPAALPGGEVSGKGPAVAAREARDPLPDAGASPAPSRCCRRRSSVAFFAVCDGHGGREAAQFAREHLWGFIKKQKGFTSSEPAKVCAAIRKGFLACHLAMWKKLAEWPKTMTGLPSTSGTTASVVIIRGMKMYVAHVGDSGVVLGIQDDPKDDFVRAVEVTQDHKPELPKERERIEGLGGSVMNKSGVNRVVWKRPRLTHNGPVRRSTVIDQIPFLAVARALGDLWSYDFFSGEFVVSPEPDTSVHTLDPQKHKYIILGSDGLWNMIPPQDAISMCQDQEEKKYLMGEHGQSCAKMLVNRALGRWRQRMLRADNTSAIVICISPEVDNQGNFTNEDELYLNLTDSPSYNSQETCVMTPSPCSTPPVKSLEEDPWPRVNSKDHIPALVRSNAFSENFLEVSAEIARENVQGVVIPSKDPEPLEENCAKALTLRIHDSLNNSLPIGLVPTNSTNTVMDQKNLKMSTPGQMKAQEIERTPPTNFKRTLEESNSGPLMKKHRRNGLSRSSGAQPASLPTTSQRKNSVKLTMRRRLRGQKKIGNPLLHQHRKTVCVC
structure (smiles),measurement,setting,value
Clc1ccc2c(N3CCN(CCCN4CCN(c5ccnc6cc(Cl)ccc56)CC4)CC3)ccnc2c1,Potency,[1],inactive
same,outcome,[2],inactive
same,Potency,[3],inactive
Nc1nc(Cl)nc2c1ncn2[C@H]1C[C@H](O)[C@@H](CO)O1,Potency,[1],inactive
same,Potency,[3],inactive
O=C(OC1C[C@H]2CC[C@@H](C1)[N+]21CCCC1)C(O)(c1ccccc1)c1ccccc1 (stereo partly specified),Potency,[4],inactive
same,outcome,[5],inactive
same,Potency,[3],inactive
O=P(O)(O)C(O)(Cn1ccnc1)P(=O)(O)O,"activity change, negative = inhibition",[1],2.74% [at 5.1 µM]
same,Potency,[3],inactive
CN(C)[C@@H](CCOc1cccc2ccccc12)c1ccccc1,Potency,[4],inactive
same,outcome,[5],inactive
same,Potency,[3],inactive
O=c1oc2cc(O)ccc2s1,Potency,[1],inactive
same,Potency,[3],inactive
C[C@@H](c1ncncc1F)[C@](O)(Cn1cncn1)c1ccc(F)cc1F,Potency,[1],inactive
same,outcome,[2],inactive
same,Potency,[3],inactive
CN(C)CCc1c[nH]c2ccc(Cn3cncn3)cc12,Potency,[3],inactive
CCCCc1ccc2nc(NC(=O)OC)[nH]c2c1,Potency,[4],inactive
same,outcome,[5],inactive
same,Potency,[3],inactive
CCCCCCCCOc1ccccc1C(=O)Nc1ccc(C(=O)OCC[N+](C)(CC)CC)cc1,Potency,[4],inactive
same,Potency,[3],inactive
NC(=O)Cc1cccc(C(=O)c2ccccc2)c1N,Potency,[4],inactive
same,outcome,[5],inactive
same,Potency,[3],inactive
Cc1cccc(C)c1OCC(=O)N[C@@H](Cc1ccccc1)[C@@H](O)C[C@H](Cc1ccccc1)NC(=O)[C@H](C(C)C)N1CCCNC1=O,Potency,[4],inactive
same,Potency,[6],inactive
same,Potency,[3],inactive
same,Potency,[7],39.8 µM (active)
O=C1CCc2ccc(OCCCCN3CCN(c4cccc(Cl)c4Cl)CC3)cc2N1,Potency,[4],inactive
same,Potency,[3],inactive
CN1C(C(=O)Nc2ccccn2)=C(O)c2sccc2S1(=O)=O,Potency,[4],inactive
same,Potency,[6],inactive
same,Potency,[3],inactive
